# The list is not random: actives were taken first. Their share in the collection is about 2.2%.
# LGR2 inh – Drosophila LGR2 receptor signaling inhibition; HEK293 LGR2, CRE-luciferase, bursicon-stimulated, 4 h; inhibition, % at 9.99 µM; hit rate 0.35% among 380,000; AID 720647;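 active means drop in luminescence signal, shown as inhibition above about 50% in the replicate tests, limit read from the data, passing the limit was not always enough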;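 further: agonist challenge used bursicon conditioned medium at about half maximal strength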
# HSP90 inh – inhibitors of HSP90 luciferase refolding in rabbit reticulocyte lysate | luciferase refolding luminescence, 3 h | inhibition, % at 5.6 µM | hit rate 0.91% among 290,000;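 active means inhibition above the screen-wide mean plus 3 SD, computed separately per campaign, cut at about 16% in these data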;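 further: 0% = DMSO wells and 100% = 60 µM geldanamycin wells; inhibitors lower the luminescence because luciferase stays unfolded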
# TWEAK Fn14 block – TWEAK-Fn14 signaling inhibition; AID 1159606; TWEAK-stimulated Fn14 reporter cells, luciferase luminescence, 8 h; inhibition, % at 10 µM; hit rate 2% among 360,000; in the data active means inhibition above about 50%
# TROY signal inh – TROY signaling inhibition; hit rate 0.98% among 360,000; AID 1347056; Q293 LMP1-TROYcd NF-kB luciferase reporter, 4 h; inhibition, % at 10 µM;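 active means compounds whose plate-normalised and pattern-corrected inhibition of the luciferase reporter signal at the single screening dose is 50% or more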
# Starred values were filed as active, the others as inactive; . = no result shown; ! = not confirmed by another sample.
SMILES,LGR2 inh,HSP90 inh,TWEAK Fn14 block,TROY signal inh
CC(=O)CSc1nc(N)c(C#N)c(-c2cccs2)c1C#N,.,-1,52*,12
COCCn1c(C)cc(C(=O)CSc2nnnn2C2CCCC2)c1C,80*,.,75*,14
Cc1[nH]c2ccccc2c1/C=N/Nc1ccccn1,-3,-2,.,.
Nc1c(-c2ccc3c(c2)OCCO3)oc2ccccc2c1=O,-63,6,55*,33
O=C(C[C@H]1C[C@H]2c3cc(NC(=O)NC4CCCCC4)ccc3O[C@H]2[C@@H](CO)O1)NC1CCCCC1,19,.,.,.
Cn1c(NCCN2CCOCC2)nc2c1c(=O)n(Cc1cccc(Cl)c1)c(=O)n2C,.,0,80*,.
CCCCCC(=O)Nc1nc(C)c(-c2csc(Nc3cc(Cl)ccc3C)n2)s1,-6,0,-14,13
Cc1c(CN(C)C)c2c(n1Cc1ccccc1)C(=O)c1ccccc1-2,6,1,62*,2
CCn1cnc2sc(C(=O)Nc3ccc4c(c3)OCO4)c(C)c2c1=O,.,0,57*,.
CCOC(=O)C1=C(COCCN)NC(C)=C(C(=O)OC)C1c1ccccc1Cl (stereo unspecified),18,.,3,66*!
CCc1nc(N2CCN(C(=O)c3ccccc3)CC2)c2c3c(sc2n1)CCCC3,29,2,28,32
CC1Cc2ccccc2N1C(=O)Cn1nnc(-c2ccccc2NC(=O)C2CCC2)n1 (stereo unspecified),.,-1,45,59*
Oc1ccccc1C=NNc1nc2ccccc2s1,-77,.,57*,0
O=S(=O)(Nc1ccc(Cl)cc1NS(=O)(=O)c1ccccc1)c1ccccc1,21,.,-4,51*
N#CC(c1cccc(Cl)c1)c1ccc2c(C(F)(F)F)cc(C(F)(F)F)nc2n1 (stereo unspecified),.,-1,45,64*
CCC(=O)N1[C@@H]2c3cccc(=O)n3C[C@@H]2[C@@H](CO)[C@@H]1C(=O)NCc1ccc(F)cc1,21,.,.,.
Cc1ccc(CS(=O)Cc2ccc(C(=O)N3CCN(c4cccc(C)c4C)CC3)o2)cc1 (stereo unspecified),1,.,13,57*
COc1ccc(S(=O)(=O)Nc2cc(SCC(=O)O)c(O)c3ccccc23)cc1,-14,7,93*,51*
Cc1ccccc1C1CCCN(C(=O)c2cc(COc3c(F)cccc3F)on2)C1 (stereo unspecified),-3,3,85*,1
Cc1ccc(-n2ncc(N(C)C)c(Cl)c2=O)cc1,.,14,55*,22
Cc1cccc(-c2nc3cc(NC(=O)C4CCCO4)ccc3o2)c1 (stereo unspecified),59*,5,68*,47
O=C(CN1CCOCC1)NCC[C@H]1CC[C@@H](NC(=O)c2ccc3c(c2)OCO3)[C@@H](CO)O1,-17,.,.,.
COc1cc(NC(=O)c2ccnc(N)c2)cc(C(=O)Nc2cccc(C(F)(F)F)c2)c1,-17,.,-20,-29
CS(=O)(=O)N1[C@@H]2c3ccc(-c4ccccc4F)c(=O)n3C[C@@H]2[C@@H](CO)[C@@H]1C(=O)NCC1CC1,-8,.,.,.
c1ccc(-n2ncc3c(NCCCN4CCOCC4)ncnc32)cc1,.,3,-2,-72
SMILES,LGR2 inh,HSP90 inh,TWEAK Fn14 block,TROY signal inh
O=C(Nc1cccc(S(=O)(=O)Nc2ccccc2Cl)c1)c1ccc(Cl)nc1,9,6,63*,28
O=C(NC(Cc1c[nH]c2ccccc12)C(=O)N/N=C/c1ccc(Cl)cc1)c1cccs1 (stereo unspecified),-8,2,53*,29
C[C@H]1CN([C@@H](C)CO)C(=O)c2cc(NC(=O)CCCN(C)C)ccc2O[C@@H]1CN(C)C(=O)NC1CCCCC1,3,.,.,.
Cc1ccn2cc(C(=O)Nc3ccc4c(c3)OCCO4)nc2c1,.,13,62*,49
CC(C)CCC[C@@H](C)[C@H]1CC[C@H]2[C@@H]3C(=O)C=C4C[C@@H](O)CC[C@]4(C)[C@H]3CC[C@]12C,.,.,-14,5
C/C=C/c1ccc([C@@H]2[C@H](CO)N(C(=O)CN(C)C)C23CN(C(=O)C2CC2)C3)cc1,-2,.,.,.
Cc1ccc(S(=O)(=O)C2(C(=O)N3CCN(c4ccccc4F)CC3)CC2)cc1,17,2,66*,6
O=C(Nc1ccccc1)N1CC(=O)N2[C@@H](CO)[C@H](c3ccc(C#Cc4cccnc4)cc3)[C@@H]2C1,-13,.,.,.
O=C(CSc1ccc(-c2ccc(Cl)cc2)nn1)Nc1ccc2c(c1)OCCO2,6,-3,29,62*
COc1cc2cncc(Cc3ccc(Cl)cc3)c2cc1OC,.,.,75*,58*
O=C(Nc1ccc(Cl)cc1)Nc1nnc(CSCc2ccccc2)s1,4,2,25,-7
O=C(NNCc1ccccc1)c1ccccc1,-11,.,65*,24
Cc1cccc(C)c1NC(=O)CSC(=O)c1sc2ccccc2c1Cl,-3,1,33,59*
CCCC#Cc1ccc2c(c1)[C@@H]1[C@@H](CCN1S(=O)(=O)c1ccc(C)cc1)[C@@H](CO)N2C,-8,.,.,.
Cc1ccc(Sc2ncnc3onc(C)c23)c(C)c1,28,0,37,14
CO[C@@H]1CN(C)C(=O)c2cc(NC(=O)c3cnccn3)ccc2OC[C@H](C)N(C(C)=O)C[C@@H]1C,-7,.,.,.
CCCNC(=O)N(C)C[C@@H]1Oc2ncc(-c3ccccc3F)cc2C(=O)N([C@@H](C)CO)C[C@@H]1C,5,.,.,.
CN=c1scc(-c2cccs2)n1/N=C/c1ccccc1O,100*,78*,108*,88*
O=C1NC(=S)S/C1=C\c1cc2ccccc2nc1N1CCCCC1,6,1,22,59*
CO[C@@H]1CN(C)C(=O)c2ccc(NC(C)=O)cc2OC[C@H](C)N(C(=O)CN(C)C)C[C@@H]1C,-4,.,.,.
O=C(NC[C@@H]1[C@H](c2ccccc2)[C@@H](CO)N1C(=O)Cc1cccnc1)C1CCC1,-22,.,.,.
COc1ccc(Cl)cc1S(=O)(=O)NCc1cccnc1,-10,-1,-9,5
Cc1ccc2nccc(C(=O)N3CCCC(N4CCN(c5ccc(F)cc5)CC4)C3)c2c1 (stereo unspecified),0,-4,7,76*
O=C(CN1C(=O)C2C3C=CC(C3)C2C1=O)Nc1ccc(F)cc1 (stereo unspecified),7,3,-4,1
CCOC(=O)C(=Cc1c[nH]c2ccc(S(=O)(=O)N(C)C)cc12)C(=O)OCC,30,8,66*,8
SMILES,LGR2 inh,HSP90 inh,TWEAK Fn14 block,TROY signal inh
C=C(C)C(=O)Oc1ccc(N2C(=O)CCC2=O)cc1,-3,-2,1,4
COC(=O)c1c(C)oc2ccc(N(C(=O)c3ccncc3)S(=O)(=O)c3ccc(C)cc3)cc12,.,3,56*,59*
COc1cccc(/C=N/Nc2nnc(C)n2N)c1O,10,3,11,1
C#CCOCCOCCOCCNc1nc(N2CCN(C(=O)CCCCCCCCCCNC(=O)Cn3cc(CCCCCN)nn3)CC2)nc(N2CCN(C(=O)CCCCCCCCCCNC(=O)[C@@H]([C@H](C)O)n3cc(C)nn3)CC2)n1,.,.,-4,1
COc1ccc(CNC(=O)c2sc(=O)n(Cc3ccc(-c4ccccc4)cc3)c2C)cc1OC,10,.,61*,41
Cc1nc(N)sc1-c1csc(Nc2ccccn2)n1,.,5,11,-6

# High-throughput results from PubChem.
